Activity calls are given as the source filed them. No stated cut-off is given here; in the data, active means inhibition above about 65%; inactive means the rest.

The assay concerns Fam108b. As to the kind of experiment: Fam108b inhibition by ABPP, late-stage follow-up, biochemical, gel-based ABPP, recombinant soluble Fam108b, HTS hits, complex proteome (AID 588651).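 Further: Fam108b spiked into mouse brain membrane proteome.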 Particulars: FP-rhodamine labeling in proteome, at 20 µM, hits give high values.
On to `Cc1ccc(C)c(-n2c3nc(=O)[nH]c(=O)c-3cc3cc([N+](=O)[O-])ccc32)c1`, for which the inhibition is 0% (inactive).

Take `Oc1cccc2cc3cccc(O)c3c(O)c12`: the inhibition was 85% (active).

Turning to `COc1ccc(/C=C2\SC(=S)N(CC(=O)OCC(=O)Nc3cc(Cl)cc(Cl)c3)C2=O)cc1`, the inhibition was 0% (inactive).

Regarding `CN(c1ccccc1)S(=O)(=O)c1ccc(NC(=O)c2ccc(-c3ccccc3)cc2)cc1`, the inhibition was 40% (inactive).

Regarding `O=c1ccc2cc3c([nH]c4ccc(Br)cc43)oc-2c1O`, the inhibition is 10% (inactive).

As to `CCN(c1ccccc1)S(=O)(=O)c1ccc(NC(=O)c2nc(S(C)(=O)=O)ncc2Cl)cc1`, the inhibition is 0% (inactive).

On to `Cn1c(O)c(C=NNC(=O)c2cc3ccccc3cc2O)c2ccccc21`, for which the inhibition was 35% (inactive).

On to `O=C(O)c1ccc(S(=O)(=O)/N=C2\C=C(Nc3ccccc3F)C(=O)c3ccccc32)cc1`, for which the inhibition is 0% (inactive).

Turning to `O=c1oc(-c2ccccc2F)nc2scc(-c3ccccc3)c12`, the inhibition is 98% (active).

On to `COc1ccc(/C=C/C(=O)OCC(=O)Nc2cccc(Oc3ccccc3)c2)c(OC)c1`, for which the inhibition is 30% (inactive).

In the case of `Cc1ccc(-c2csc3nc(C(C)C)oc(=O)c23)c(C)c1`, the inhibition is 90% (active).

As for `O=C1NC(=S)/C(=C\c2ccc(-c3ccccc3Cl)o2)S1`, the inhibition is 0% (inactive).

In the case of `CCc1ccc(S(=O)(=O)/N=C2\C=C(Nc3cccc(C(=O)O)c3)C(=O)c3ccccc32)cc1`, the inhibition is 0% (inactive).

Turning to `O=C(NN=Cc1ccc(O)cc1)c1cccc(NN=Cc2ccc(O)cc2)c1`, the inhibition was 60% (inactive).

On to `O=C(Nc1ccc(-c2csc(Nc3cccc(C(F)(F)F)c3)n2)cc1)c1cccc(C(F)(F)F)c1`, for which the inhibition was 95% (active).

The values are drawn from PubChem BioAssay AID588651 (The Scripps Research Institute Molecular Screening Center, 2011).
